CF NFkB block: cystic fibrosis NF-kB activation inhibition; KKLEB NF-kB-GFP reporter, PAF-induced, GFP fluorescence overnight; inhibition, % at 5 µM; hit rate 0.86% among 360,000; AID 588850;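 active means at least 50% inhibition at 5 µM, scaled per plate between neutral and stimulator controls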;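 further: PAF is a Pseudomonas aeruginosa culture filtrate used as stimulus; plate controls were PAF-stimulated DMSO wells for no effect and unstimulated DMSO wells for full effect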
Peg3 prom inh-1: reduces Peg3 promoter-driven luciferase expression in HeLa. hit rate 1.7% among 360,000. HeLa PEG-Prom luciferase reporter, luminescence, overnight. inhibition, % at 20 µM. AID 588405;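 active means inhibition of at least 50% at 20 µM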
TWEAK-Fn14 inh: TWEAK-Fn14 signaling inhibition; TWEAK-stimulated Fn14 reporter cells, luciferase luminescence, 8 h; inhibition, % at 10 µM; hit rate 2% among 360,000; AID 1159606; in the data active means inhibition above about 50%
HIF-2a inh: blocks HIF-2a reporter activity; 786-0 RCC cells HIF-2a reporter, luciferase luminescence, overnight; inhibition, % at 18.8 µM; hit rate 0.72% among 360,000; AID 624352;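 active means inhibition of the luminescence signal of 40% or more relative to plate controls, in a single-dose primary screen at 18.75 µM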
TROY NFkB inh: TROY signaling inhibition | Q293 LMP1-TROYcd NF-kB luciferase reporter, 4 h | inhibition, % at 10 µM | hit rate 0.98% among 360,000;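 active means compounds whose plate-normalised and pattern-corrected inhibition of the luciferase reporter signal at the single screening dose is 50% or more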
KKLEB tox: CF airway cell cytotoxicity counter-screen; KKLEB CF airway cells viability, ATPlite luminescence, overnight; active compounds read low; cells stimulated with P. aeruginosa culture filtrate; activity change (cytotoxicity), % at 5 µM; hit rate 0.36% among 360,000; AID 602141;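 active means corrected activity change at or below -50% at 5 µM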
Peg3 prom inh-2: confirmation of Peg3 promoter inhibitors | inhibition, % at 20 µM | hit rate 84% among 1,300 | HeLa PEG-Prom luciferase reporter, luminescence, overnight | AID 602417 | shares compounds with Peg3 prom inh-1;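 active means at 20 µM dose, 40% or more inhibition averaged across four replicates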
* marks the source's active call; other numbers are inactive results; . = no result shown; ! = repeats disagree. An excerpt weighted towards active compounds, which were near 4% of everything screened.

SMILES	CF NFkB block	Peg3 prom inh-1	TWEAK-Fn14 inh	HIF-2a inh	TROY NFkB inh	KKLEB tox	Peg3 prom inh-2
CCCOc1ccc(N2C(=O)CC(NCCc3ccc(S(N)(=O)=O)cc3)C2=O)cc1 (configuration not stated)	-2	2	4	6	8	3	.
O=C(N/N=C/c1c[nH]c2ccccc12)c1[nH]c2ccc(Br)cc2c1-c1ccccc1	34	20	43	31	36	-14	.
CCCCCCCCNCCS(=O)(=O)NCc1ccc(OC)cc1	-14	56*	-22	-10	1	-3	68*
COc1cccc(OC(=O)c2ccccc2)c1OC(=O)c1ccccc1	5	3	-9	4	-15	-9	.
COc1ccc(C2=C(C)C(N3CCN(C(=O)c4ccco4)CC3)=NS2(=O)=O)cc1	-3	15	1	2	-6	5	.
O=C(NC(c1ccc(F)cc1)c1ccc2ccccc2n1)C1CCN(Cc2cccc(C(F)(F)F)c2)CC1 (configuration not stated)	38	78*	39	-52	45	-25	85*
CN(C)CCNC(=O)c1cccc2nc3cccc(F)c3nc12	-32	105*	-51	-4	-95	-3	98*
O=C(CNC(=O)C(c1ccccc1)c1ccccc1)N/N=C/c1ccc(O)cc1O	27	51*	4	9	13	-6	65*
COc1cc2ccccc2cc1C(=O)N(CCN(C)C)c1nc2c(OC)ccc(OC)c2s1	42	66*	-34	-13	-31	-11	67*
COc1ccc(-c2cc(-c3nnc(COC(=O)c4ccc(O)cc4)o3)c3ccccc3n2)cc1OC	43	52*	31	-14	0	1	34
CCOC(=O)C1CCN(C(=O)/C=C/c2ccc(OC)cc2)CC1	-17	-245	-15	-82	-31	5	.
COc1ccc(NC(=O)c2ccc(F)c(F)c2)c2ccccc12	-6	-15	-34	-10	7	-6	.
CCOC(=O)CCN(Cc1ccccc1)S(=O)(=O)c1csc(C(N)=O)c1	-2	9	-4	12	1	-10	.
COc1cccc(C(c2nnnn2CCc2ccccc2)N2CCN(c3ccccc3)CC2)c1OC (configuration not stated)	26	51*	-11	8	0	3	34
COCCCNC(=O)C[C@H]1C[C@H](C(=O)N2CCOCC2)[C@@]2(CCC3CCCC3)c3[nH]c4ccc(Cl)cc4c3CCN2C1=O	-3	14	24	-12	14	12	.
O=C(Nc1ccn([C@H]2CC[C@@H](CO)O2)c(=O)n1)c1ccccc1	6	0	-34	-5	-21	1	.
COc1ccc2c(c1)[nH]c1c(=O)n(/N=C/C3C(C)C=C(C)CC3C)c(=O)[nH]c12 (configuration not stated)	-13	58*	0	12	6	8	45*
Cc1ccc(C)c(NC(=O)COC(=O)c2ccc(S(=O)(=O)N3CCCC3)cc2)c1	-14	12	0	7	-12	0	.
CCN1CCN(c2ccc(S(=O)(=O)N3CCOCC3)cc2NC(=O)/C=C/c2ccc([N+](=O)[O-])cc2)CC1	-29	70*	-17	-13	-17	-1	75*
Cc1ccc(NC(=O)Nc2ccnc(-c3cccnc3)n2)cc1	-14	88*	21	-126	-23	7	67*
O=C(O)C1C2CCC(C2)C1C(=O)N1CCCC1 (configuration not stated)	-4	11	9	9	-7	-4	.
COC1=C(Br)C(=O)c2ncccc2C1=O	-1	100*	10	72*	-1	9	99*
Cc1[nH]n2c(=O)cc(C(C)(C)C)nc2c1-c1ccccc1	20	54*	-65	11	11	-2	50*
COc1ccc2sc(N(CCCN(C)C)C(=O)c3ccc(S(=O)(=O)N4CCCc5ccccc54)cc3)nc2c1	5	84*	-43	-50	-17	-15	96*
